LASV entry inh – inhibitors of Lassa virus binding or entry into cells; Lassa virus pseudotyped entry inhibition, cell-based qHTS; Potency, µM (titrated, usually from 49.2 µM), without a hit: at the top dose activity change, negative = inhibition, usual class: inhibitors; actives 4.1% (n = 18,000)
MARV entry inh – inhibitors of Marburg virus binding or entry into cells; Potency, µM (doses to about 49.2 µM), inactives show at the top dose activity change, negative = inhibition, most hits filed as inhibitors; actives 6.5% (n = 18,000); Marburg virus pseudotype entry/binding inhibition, cell-based; AID 720532
The depositor's hits bear a star; ? = inconclusive; · = no result given; ! = not active in a repeat; [ ] = dose if it differs, or a comment. Most compounds without a hit are left out; they make up all but 8.6% or so of the library. Calls follow the shape of the full dose curve; tested in HEK293 cells. % is scaled to controls: 0 for no effect and ±100 for the full control effect; potency is read from the fitted curve at half-maximal effect.

SMILES	LASV entry inh	MARV entry inh
CCCCCCN1C(=O)CC[C@@]23C1=NC(C(=O)OC)=C(C(=O)OC)[C@@H]2N(Cc1ccccc1)c1ccccc13	-17.1%[8.59 µM]	-28.3%[8.59 µM]
COc1ccc(COc2cc(-c3cccc(OC)c3)nc3ccc(NC(=O)c4ccccc4)cc23)cc1	10µM*	?
CN1C2CCC1CC(OC(=O)C1CCC(C(=O)OC3CC4CCC(C3)N4C)(c3ccccc3)c3ccccc31)C2 (stereo not drawn)	?	6.31µM*
CCN1C(N(C)CCc2c[nH]c3ccccc23)=NC(c2cccc(C(F)(F)F)c2)C(C(=O)OC)=C1C (stereo not drawn)	-23.1%[8.59 µM]	?
COc1ccc(C2/C=C\C(c3ccc(OC)cc3)N(Cc3ccc(F)cc3)C(=O)C(=O)N2Cc2ccc(F)cc2)cc1 (stereo not drawn)	-23.9%	10µM*
COC(=O)[C@H]1[C@@H](c2ccccc2)NC(=O)N(Cc2ccccc2)[C@@H]1C	-1.2%[8.59 µM]	?
COc1cc(CCN2C(=O)NC(c3ccccc3)C(C(C)=O)=C2C)cc(OC)c1OC (stereo not drawn)	8.6%[8.59 µM]	6.3%[8.59 µM]
CC1(C)C(=O)C=C[C@@]2(C)C1CC(O)[C@]1(C)C2CC[C@@]2(C)C(c3ccoc3)OC(=O)C3O[C@]312 (stereo partly drawn)	?	12.6µM*
CC1CC[C@@]2(OC1)OC1C(O)C3C4CC[C@H]5CC(O[C@@H]6O[C@@H](CO)[C@H](OC7OC(CO)C(O)C(OC8OCC(O)C(O)[C@H]8O)[C@@H]7O[C@@H]7OC(CO)[C@H](O)[C@@H](O[C@@H]8OC(CO)C(O)C(O)C8O)C7O)C(O)C6O)C(O)C[C@]5(C)C4CC[C@]3(C)C1C2C (stereo partly drawn)	14.1µM*	?
C=C1CC[C@H](O)CC1=C/C=C1\CCC[C@]2(C)[C@@H]([C@H](C)CCCC(C)(C)O)CC[C@@H]12	12.6µM*	11.8%
CC(C)(C)c1ccc(O[C@@H]2[C@H](O)CO[C@@H]2C=CC#Cc2ccccc2)cc1	-28.4%[8.59 µM]	-9.0%[8.59 µM]
COc1ccc([C@]23Cc4cc(C#N)ccc4[C@H](O2)c2c(c4ccc(OC)cc4oc2=O)O3)cc1	27.4%[8.59 µM]	?
Cc1cc2c(c(=O)n1Cc1ccccc1)[C@H]1O[C@](CCCCN3C(=O)c4ccccc4C3=O)(Cc3ccccc31)O2	2.6%[8.59 µM]	15.3%[8.59 µM]
CC(C)=CCC1=C(O)c2ccccc2C(=O)C1=O	?	5.01µM*
CC1=C[C@@H]2c3cccc4[nH]cc(c34)C[C@H]2N(C)C1	-14.4%	6.9%
CC[C@@H]1OC(=O)[C@@H](C)[C@H](O[C@H]2C[C@@](C)(OC)[C@@H](O)[C@H](C)O2)C(C)[C@H](O[C@H]2O[C@@H](C)C[C@@H](N(C)C)[C@@H]2O)[C@@](C)(O)C[C@H](C)C(=O)[C@@H](C)[C@H](O)[C@@]1(C)O (stereo partly drawn)	0.3%	?
Cc1ccc(NC(=O)c2ccnc(N3CCCC3)c2)cc1-c1ccc(C(=O)NCC2CC2)cc1	·	44.9%
c1ccc2c(c1)OC[C@@H](C1=NCCN1)O2	?	11.2µM*
CC(C)CN1Cc2cc(Br)ccc2Oc2ccc(Cl)cc2S1(=O)=O	-9.6%	?
COc1cc2ncnc(Nc3cccc(Cl)c3)c2cc1OC	15.8µM*!	14.1µM*!
CC(=O)N[C@@H]([C@@H](O)[C@H](O)[C@H](O)CO)[C@@H](O)CC(=O)C(=O)O	-6.9%	?
c1ccc2sc(C3(N4CCCC4)CCCCC3)cc2c1	0.6%	6.31µM*
O[C@@H]1CN(Cc2cccs2)[C@@H](c2ccccc2)C[C@@H]1n1cc(C2CC2)nn1	-6.5%	-23.9%
CC(C)CON=C1C[C@@H](O)[C@@H](O)[C@@H]2[C@H]3C(=O)N(c4ccc(F)cc4F)C(=O)[C@@H]3CC[C@H]12	-28.7%[8.59 µM]	-10.3%[8.59 µM]
COc1ccc2c(c1OC)CN1CCc3cc4c(cc3C1C2)OCO4 (stereo not drawn)	5.7%[17.8 µM]	1.7%[17.8 µM]
SMILES	LASV entry inh	MARV entry inh
O=C(OCc1cn([C@H]2C[C@H](c3ccc(Cl)cc3)N(C(=O)C3CCCCC3)C[C@H]2O)nn1)c1ccccc1	-2.2%	?
CC[C@]1(O)CC[C@H]2[C@@H]3CCC4=CCCC[C@@H]4[C@H]3CC[C@@]21C	14.1µM*	-21.3%
CCC1CN(CC(=O)N(C)Cc2nc3ccccc3[nH]2)Cc2cc(OC)ccc2O1 (stereo not drawn)	-1.9%	-12.8%
C[C@@H]1C[C@H]2CC(=O)N3[C@H](CC(=O)N2[C@H]1c1ccccc1)C[C@@H](C)[C@@H]3c1ccccc1	6.1%[8.59 µM]	15.2%[8.59 µM]
C=CCCCN1C=C(C(C)=O)C(c2ccccc2)NC1=O (stereo not drawn)	27.8%[8.59 µM]	18.2%[8.59 µM]
C[C@@]12CC[C@@H]3c4ccc(O)cc4CC[C@H]3[C@H]1CC[C@H]2O	-12.2%[17.8 µM]	6.8%[17.8 µM]
O=C(C1CCCCC1)N1C[C@@H](O)[C@@H](n2cc(C3CC3)nn2)C[C@@H]1c1ccccc1	?	-10.8%
C#CCN1C(=O)[C@]2(O[C@H](C)CC3=CCCC32)c2c(Br)cccc21 (stereo partly drawn)	36.9%[8.59 µM]	-15.3%[8.59 µM]

High-throughput results: PubChem BioAssay, National Center for Advancing Translational Sciences (NCATS)
